Experimental data published in ChEMBL document CHEMBL3988442, “University of Dundee, Small-Polar-MMV Screening Library” (2021).
For some assays here: Measured potencies and affinities stand elsewhere.

What was measured:
Design in all cases: scale not given: direction of the effect not stated beside the values
[1] = molecular target: Protein translocase subunit SecA (Escherichia coli (strain K12)) (UniProt P10408); assay: Assay to Identify E. coli SecA ATPase Inhibitors; assay type: functional; conditions: 30 µM
Sequence of Protein translocase subunit SecA (Escherichia coli (strain K12)) (P10408 whole entry): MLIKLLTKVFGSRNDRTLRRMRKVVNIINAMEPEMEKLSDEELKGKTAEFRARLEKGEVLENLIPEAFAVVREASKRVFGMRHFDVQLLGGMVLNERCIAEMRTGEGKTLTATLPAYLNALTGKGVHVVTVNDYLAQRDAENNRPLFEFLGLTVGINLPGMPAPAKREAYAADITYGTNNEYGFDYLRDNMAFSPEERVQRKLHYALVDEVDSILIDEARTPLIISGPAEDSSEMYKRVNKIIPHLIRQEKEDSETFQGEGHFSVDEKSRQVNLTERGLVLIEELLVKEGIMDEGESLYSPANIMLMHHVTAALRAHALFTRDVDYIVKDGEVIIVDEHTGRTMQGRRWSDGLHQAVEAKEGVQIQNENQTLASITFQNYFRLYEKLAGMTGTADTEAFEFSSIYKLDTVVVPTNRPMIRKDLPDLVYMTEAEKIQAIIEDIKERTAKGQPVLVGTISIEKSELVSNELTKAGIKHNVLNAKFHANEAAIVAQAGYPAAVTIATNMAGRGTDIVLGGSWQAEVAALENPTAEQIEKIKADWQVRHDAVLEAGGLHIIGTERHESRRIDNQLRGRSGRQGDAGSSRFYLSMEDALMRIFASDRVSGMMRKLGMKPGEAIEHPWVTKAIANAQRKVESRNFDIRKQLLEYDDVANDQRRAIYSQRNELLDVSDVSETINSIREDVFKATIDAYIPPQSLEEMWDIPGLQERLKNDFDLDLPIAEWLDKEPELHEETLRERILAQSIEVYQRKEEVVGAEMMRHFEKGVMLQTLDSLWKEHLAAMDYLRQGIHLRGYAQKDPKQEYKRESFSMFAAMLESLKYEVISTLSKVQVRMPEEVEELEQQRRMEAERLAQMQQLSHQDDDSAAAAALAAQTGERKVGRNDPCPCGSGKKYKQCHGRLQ

[2] = molecular target: T1, Ubiquitin-activating enzyme e1, putative (Leishmania donovani (strain BPK282A1)) (UniProt E9BSI1); assay: Leishmania donovani Ubiquitin Activating Enzyme (LdE1); assay type: functional; conditions: 30 µM
T1 sequence (whole entry): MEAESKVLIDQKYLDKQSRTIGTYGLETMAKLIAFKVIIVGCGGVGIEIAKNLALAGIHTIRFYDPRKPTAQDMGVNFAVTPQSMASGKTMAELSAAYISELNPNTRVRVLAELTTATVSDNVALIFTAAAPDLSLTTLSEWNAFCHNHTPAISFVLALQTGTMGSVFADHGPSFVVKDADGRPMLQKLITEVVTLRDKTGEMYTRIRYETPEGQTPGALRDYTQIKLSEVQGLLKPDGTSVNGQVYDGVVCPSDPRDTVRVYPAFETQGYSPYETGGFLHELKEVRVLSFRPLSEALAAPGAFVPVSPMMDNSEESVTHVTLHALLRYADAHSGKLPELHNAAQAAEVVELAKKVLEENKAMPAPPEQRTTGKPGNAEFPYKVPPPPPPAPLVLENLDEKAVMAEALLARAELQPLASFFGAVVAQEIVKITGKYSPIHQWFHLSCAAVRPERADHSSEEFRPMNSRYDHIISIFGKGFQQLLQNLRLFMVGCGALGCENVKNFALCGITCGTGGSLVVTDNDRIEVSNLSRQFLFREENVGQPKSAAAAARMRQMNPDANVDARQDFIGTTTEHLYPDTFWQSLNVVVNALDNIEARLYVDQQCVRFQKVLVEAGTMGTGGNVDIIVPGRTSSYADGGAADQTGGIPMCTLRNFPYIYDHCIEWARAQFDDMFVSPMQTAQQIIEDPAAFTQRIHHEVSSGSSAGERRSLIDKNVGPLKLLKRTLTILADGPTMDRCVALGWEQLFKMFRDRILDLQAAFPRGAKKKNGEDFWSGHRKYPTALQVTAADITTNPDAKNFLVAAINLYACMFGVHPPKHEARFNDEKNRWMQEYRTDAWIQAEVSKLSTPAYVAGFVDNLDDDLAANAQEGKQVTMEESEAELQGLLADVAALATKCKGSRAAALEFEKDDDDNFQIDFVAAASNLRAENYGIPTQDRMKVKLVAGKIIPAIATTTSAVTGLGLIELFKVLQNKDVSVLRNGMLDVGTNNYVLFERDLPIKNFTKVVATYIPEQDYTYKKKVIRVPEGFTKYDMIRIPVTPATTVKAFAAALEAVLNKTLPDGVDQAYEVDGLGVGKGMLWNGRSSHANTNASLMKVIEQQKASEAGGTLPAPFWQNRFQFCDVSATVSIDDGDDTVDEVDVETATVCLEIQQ

[3] = molecular target: AMP-activated protein kinase, AMPK (Homo sapiens) (UniProt P54646+O43741+P54619+Q9UGJ0+Q9Y478+Q13131+Q9UGI9); assay: AMP-dependent Kinase enzyme assay. An in vitro enzyme assay that detects ADP turnover that is directly proportional to AMPK activity. This uses naive AMPK that is activated during the assay with MK-8722; assay type: functional; conditions: 30 µM
[4] = molecular target: Sialic acid-binding Ig-like lectin 9 (Homo sapiens) (UniProt Q9Y336); assay: Hs-Siglec9 ALPHAscreen SOP 20170721; conditions: 10 µM
Sequence of Sialic acid-binding Ig-like lectin 9 (Homo sapiens) (Q9Y336 whole entry): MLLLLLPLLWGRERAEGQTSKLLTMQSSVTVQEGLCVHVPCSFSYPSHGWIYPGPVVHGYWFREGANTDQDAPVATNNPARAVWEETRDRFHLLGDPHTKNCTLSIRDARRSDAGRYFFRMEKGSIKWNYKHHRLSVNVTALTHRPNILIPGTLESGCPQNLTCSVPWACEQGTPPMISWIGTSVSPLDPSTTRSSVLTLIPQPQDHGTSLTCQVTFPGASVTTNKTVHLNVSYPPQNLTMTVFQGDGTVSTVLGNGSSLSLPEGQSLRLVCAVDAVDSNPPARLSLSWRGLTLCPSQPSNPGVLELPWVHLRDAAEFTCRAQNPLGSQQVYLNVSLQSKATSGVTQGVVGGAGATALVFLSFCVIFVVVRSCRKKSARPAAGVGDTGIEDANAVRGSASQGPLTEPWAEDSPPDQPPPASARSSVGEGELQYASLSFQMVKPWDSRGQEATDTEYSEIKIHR

Trypanosoma cruzi = assay: Trypanosoma cruzi phosphomannomutase and mannose-1-phosphate guanylyltransferase assay; assay type: functional; conditions: 10 µM
[5] = molecular target: T2, Arginase-2, mitochondrial (Homo sapiens) (UniProt P78540); assay: in vitro enzyme assay to detect the production of urea directly proportional to the activity of Arginase II; assay type: functional; conditions: 33.3 µM; also: in the data most compounds retested in dose-response had high values
T2 sequence (whole entry): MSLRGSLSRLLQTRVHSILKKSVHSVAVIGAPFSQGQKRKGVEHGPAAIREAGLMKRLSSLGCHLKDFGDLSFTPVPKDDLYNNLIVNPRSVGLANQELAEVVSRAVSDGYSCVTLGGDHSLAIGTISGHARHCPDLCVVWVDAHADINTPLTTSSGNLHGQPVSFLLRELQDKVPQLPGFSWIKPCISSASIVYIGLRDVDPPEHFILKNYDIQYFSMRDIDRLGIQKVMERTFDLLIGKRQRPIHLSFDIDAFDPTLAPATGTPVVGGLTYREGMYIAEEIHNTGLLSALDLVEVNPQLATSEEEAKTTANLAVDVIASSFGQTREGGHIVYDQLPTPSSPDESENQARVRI

[6] = molecular target: T3, Proteasome subunit beta (Trypanosoma cruzi) (UniProt O96673); assay: Trypanosoma cruzi proteasome chymotrypsin-like activity (TcProtChymo) assay.; also: in the data most compounds retested in dose-response had high values; assay type: functional; conditions: 9.37 µM
T3 sequence (whole entry): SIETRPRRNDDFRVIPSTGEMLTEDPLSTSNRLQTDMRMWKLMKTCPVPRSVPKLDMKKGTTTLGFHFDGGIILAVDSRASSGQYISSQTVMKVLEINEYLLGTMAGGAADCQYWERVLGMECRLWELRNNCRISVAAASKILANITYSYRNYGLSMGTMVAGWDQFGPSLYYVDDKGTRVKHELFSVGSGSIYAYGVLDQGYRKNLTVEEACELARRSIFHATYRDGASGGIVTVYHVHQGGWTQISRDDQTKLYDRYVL

Homo sapiens = species: Homo sapiens; assay: To identify inhibition of the IFN signalling (Jak-Stat) pathway via expression of an eGFP reporter gene under the control of an IFN-stimulated response element (ISRE) containing MxA promoter.; assay type: functional; conditions: 30 µM
[7] = molecular target: T4, Tyrosyl-tRNA synthetase, putative (Trypanosoma cruzi (strain CL Brener)) (UniProt Q4DSP6); assay: Trypanosoma cruzi tyrosyl tRNA synthetase (TcYRS) _High Tyrosine SOP; assay type: functional; conditions: 30 µM; also: in the data most compounds retested in dose-response had high values
T4 sequence (whole entry): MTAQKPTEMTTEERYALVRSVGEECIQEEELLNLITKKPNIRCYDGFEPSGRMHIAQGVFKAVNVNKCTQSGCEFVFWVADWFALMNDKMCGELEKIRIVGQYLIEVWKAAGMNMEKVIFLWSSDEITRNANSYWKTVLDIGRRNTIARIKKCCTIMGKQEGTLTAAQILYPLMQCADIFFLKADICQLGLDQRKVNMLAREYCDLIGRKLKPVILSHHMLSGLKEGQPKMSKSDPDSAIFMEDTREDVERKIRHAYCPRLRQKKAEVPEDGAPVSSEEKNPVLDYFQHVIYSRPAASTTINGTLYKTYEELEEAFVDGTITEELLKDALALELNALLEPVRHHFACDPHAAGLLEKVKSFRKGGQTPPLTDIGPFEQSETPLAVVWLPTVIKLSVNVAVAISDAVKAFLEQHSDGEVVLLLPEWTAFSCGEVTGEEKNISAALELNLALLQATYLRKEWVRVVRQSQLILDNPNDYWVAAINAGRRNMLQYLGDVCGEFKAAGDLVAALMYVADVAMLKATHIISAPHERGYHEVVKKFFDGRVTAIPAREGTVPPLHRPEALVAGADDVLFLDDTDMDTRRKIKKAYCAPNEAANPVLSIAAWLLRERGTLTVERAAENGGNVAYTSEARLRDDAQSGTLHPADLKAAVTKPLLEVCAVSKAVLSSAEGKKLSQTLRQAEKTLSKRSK

[8] = molecular target: T4, Tyrosyl-tRNA synthetase, putative (Trypanosoma cruzi (strain CL Brener)); assay: Trypanosoma cruzi tyrosyl tRNA synthetase (TcYRS) SOP; assay type: functional; conditions: 30 µM
[9] = molecular target: Chromo domain-containing protein 1 (Saccharomyces cerevisiae (strain ATCC 204508 / S288c) (Baker's yeast)) (UniProt P32657); assay: ScCHD-1 Enzyme Inhibition Assay; assay type: functional; conditions: 30 µM; also: in the data most compounds retested in dose-response had high values
Sequence of Chromo domain-containing protein 1 (Saccharomyces cerevisiae (strain ATCC 204508 / S288c) (Baker's yeast)) (P32657 whole entry, the tested form may be a part): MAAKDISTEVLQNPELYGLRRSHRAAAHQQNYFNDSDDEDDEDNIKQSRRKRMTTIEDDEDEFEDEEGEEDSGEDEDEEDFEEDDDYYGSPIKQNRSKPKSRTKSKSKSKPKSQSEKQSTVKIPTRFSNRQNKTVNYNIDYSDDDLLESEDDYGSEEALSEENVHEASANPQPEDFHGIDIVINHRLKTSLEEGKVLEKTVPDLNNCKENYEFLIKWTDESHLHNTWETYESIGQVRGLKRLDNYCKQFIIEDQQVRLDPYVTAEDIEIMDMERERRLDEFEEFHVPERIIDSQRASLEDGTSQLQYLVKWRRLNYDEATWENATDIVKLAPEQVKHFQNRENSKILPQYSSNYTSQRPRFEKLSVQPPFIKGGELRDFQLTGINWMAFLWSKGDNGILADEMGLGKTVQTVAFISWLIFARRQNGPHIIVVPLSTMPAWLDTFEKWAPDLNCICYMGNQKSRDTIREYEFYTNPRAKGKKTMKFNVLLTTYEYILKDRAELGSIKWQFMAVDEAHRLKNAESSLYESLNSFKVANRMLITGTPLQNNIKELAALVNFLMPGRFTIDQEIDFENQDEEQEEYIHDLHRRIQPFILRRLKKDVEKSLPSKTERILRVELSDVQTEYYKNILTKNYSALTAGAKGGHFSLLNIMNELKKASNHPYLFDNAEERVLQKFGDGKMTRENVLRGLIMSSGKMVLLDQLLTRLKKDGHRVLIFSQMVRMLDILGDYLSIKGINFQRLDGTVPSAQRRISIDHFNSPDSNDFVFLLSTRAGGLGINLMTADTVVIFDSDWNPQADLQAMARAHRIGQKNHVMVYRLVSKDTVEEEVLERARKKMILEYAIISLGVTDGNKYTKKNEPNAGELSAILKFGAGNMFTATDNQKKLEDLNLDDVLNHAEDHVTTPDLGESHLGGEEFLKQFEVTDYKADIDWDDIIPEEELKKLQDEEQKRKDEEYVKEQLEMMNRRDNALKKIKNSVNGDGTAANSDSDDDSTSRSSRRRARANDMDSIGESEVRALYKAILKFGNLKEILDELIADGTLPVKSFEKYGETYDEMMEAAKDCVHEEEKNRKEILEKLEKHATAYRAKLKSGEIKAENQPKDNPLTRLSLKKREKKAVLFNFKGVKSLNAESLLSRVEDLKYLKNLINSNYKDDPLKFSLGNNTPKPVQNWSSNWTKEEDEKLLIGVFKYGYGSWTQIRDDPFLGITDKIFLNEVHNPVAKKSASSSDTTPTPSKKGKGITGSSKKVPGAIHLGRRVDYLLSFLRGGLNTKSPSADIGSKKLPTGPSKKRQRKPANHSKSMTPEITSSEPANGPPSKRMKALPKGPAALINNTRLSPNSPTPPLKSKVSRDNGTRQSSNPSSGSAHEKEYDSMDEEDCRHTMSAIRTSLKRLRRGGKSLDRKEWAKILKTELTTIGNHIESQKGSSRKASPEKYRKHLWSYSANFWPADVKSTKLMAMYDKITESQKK

| Structure (SMILES) | Percent Effect [1] [%] | Percent Effect [2] [%] | Percent Effect [3] [%] | Percent Effect [4] [%] | Percent Effect (Trypanosoma cruzi) [%] | Percent Effect [5] [%] | Percent Effect [6] [%] | Percent Effect (Homo sapiens) [%] | Percent Effect [7] [%] | Percent Effect [8] [%] | Percent Effect [9] [%] |
| --- | --- | --- | --- | --- | --- | --- | --- | --- | --- | --- | --- |
| CC(C)OCCCNC(=O)c1ccc(-c2ccco2)[nH]c1=O | -4.6 | 10.8 | 60.2 | -6.26 | -7.83 | -1.6 | 10.1 | 12.9 | 6.4 | 11.1 | -5.48 |
| c1cnc(-c2cnc(N3CCSCC3)nc2C2CCCO2)cn1 (stereo unspecified) | -4.61 | 6.76 | 9.87 | 3.27 | -5.53 | -1.16 | 9.98 | 10.7 | 1.07 | 6.49 | -13.3 |
| Cc1[nH]ccc1C(=O)Nc1cccc(CN2CCC(O)CC2)c1 | 0.333 | 10.5 | -2.05 | -6.23 | -5.36 | -2.37 | 16.2 | 8.85 | 1.06 | 10.4 | -3.89 |
| Cc1cnn(CCNCc2nc(COc3ccc(F)cc3)no2)c1 | -2.17 | 2.63 | 1.92 | 0.726 | 0.94 | 1.92 | 12.7 | 11.9 | 4.41 | -29.3 | -8.97 |
| CN(C)CCCNC(=O)CNC(=O)N1CCc2c([nH]c3ccccc23)C1 | -6.34 | -1.33 | 20.1 | -2.5 | -2.16 | -10.4 | 9.06 | 13.6 | 1.06 | -5.13 | -6.13 |
| O=C(c1ccc(F)cc1)N1CCN2C[C@H](OCc3ccccn3)C[C@H]2C1 | -5.08 | 8.11 | 5.44 | -1.47 | -2.83 | 1.59 | 20.7 | -8.06 | 7.57 | 12.8 | 1.66 |
| COCc1cccc(CNC(=O)CN2CCCC2c2noc(C)n2)c1 (stereo unspecified) | -2.68 | 23.7 | -2.93 | 3.2 | 5.83 | -2.68 | 15.5 | 1.75 | 4.41 | 24.4 | -13 |
| Cc1nn(C)c2c(N3CCN(C(=O)c4ccccc4)CC3)ncnc12 | 1.93 | 9.33 | 2.69 | -1.85 | -6.68 | -10.4 | 12 | 12.3 | 8.47 | 12.8 | -10.3 |
| Cc1nc(CN2CCCC(Cn3cc(CCO)nn3)C2)c[nH]1 (stereo unspecified) | -1.16 | 0 | -4.62 | 20.6 | 5.21 | 0.952 | 5.17 | -10.1 | 1.59 | 9.76 | -7.08 |
| Fc1ccc2[nH]c(C3CCCN3CCc3ccccn3)nc2c1 (stereo unspecified) | -0.354 | 8.22 | -4.31 | 9.65 | 1.98 | -1.2 | 18.6 | -28.3 | 13.5 | 23.5 | 2.89 |
| Cc1cc(=O)n(CC(=O)Nc2ccc(C(N)=O)cc2)nc1C | -0.496 | 0 | -2.6 | 15.7 | 3.67 | 0.952 | 11.6 | 4.44 | 1.59 | 9.76 | -0.0727 |
| CC(=O)N1CC[C@H]2OCC[C@@]2(C(=O)NCc2ccco2)C1 | -5.68 | 5.33 | -0.449 | 12.6 | -2.12 | -44.3 | 11.3 | -5.97 | 4.17 | 5 | -6.83 |
| CCS(=O)(=O)N1CCC(c2nnc(Cn3cccn3)n2C2CC2)CC1 | -4.32 | 1.39 | -35.4 | -1 | 2.23 | 3.97 | 2.1 | -11.4 | 2.1 | 7.69 | -2.3 |
| Cc1cccc(NC(=O)CNC(=O)Cn2ncc(Cl)c(Cl)c2=O)c1C | -1.81 | 0 | 26 | 2.69 | -8.4 | 0 | 16.6 | 23.8 | 11.9 | -1.22 | 7.2 |
| O=c1cc(CN2CCCC(CCc3c(F)cccc3F)C2)[nH]c(=O)[nH]1 (stereo unspecified) | 1.76 | 10.8 | -7.22 | 1.61 | 4.25 | 14.3 | 16.7 | 25 | 10.1 | 19.5 | -4.32 |
| Cc1ccc(NC2CCN(C(=O)Cc3ccc(C#N)cc3)CC2)nn1 | -4.53 | 2.7 | -6.02 | 18.2 | 4.81 | -4.41 | 3.24 | -19.9 | 6.4 | 18.5 | -10.7 |
